Legend:
Test in all cases: DAPPL (digital affinity profiling via proximity ligation, sequencing); 10 mM Tris-HCl pH 7.5, 50 mM NaCl, 1 mM DTT, 4% glycerol, room temperature, 30 min; GST-TFs on glutathione beads, 16-mer random dsDNA library, 0.1% formaldehyde crosslink after washing; high values mean tight binding
Settings in all cases: protein: recombinant; tags: N-terminal GST; dsDNA, one strand shown
[1] = molecular target: T1, FLI1 (Homo sapiens, UniProt Q01543 1-452)
T1 sequence: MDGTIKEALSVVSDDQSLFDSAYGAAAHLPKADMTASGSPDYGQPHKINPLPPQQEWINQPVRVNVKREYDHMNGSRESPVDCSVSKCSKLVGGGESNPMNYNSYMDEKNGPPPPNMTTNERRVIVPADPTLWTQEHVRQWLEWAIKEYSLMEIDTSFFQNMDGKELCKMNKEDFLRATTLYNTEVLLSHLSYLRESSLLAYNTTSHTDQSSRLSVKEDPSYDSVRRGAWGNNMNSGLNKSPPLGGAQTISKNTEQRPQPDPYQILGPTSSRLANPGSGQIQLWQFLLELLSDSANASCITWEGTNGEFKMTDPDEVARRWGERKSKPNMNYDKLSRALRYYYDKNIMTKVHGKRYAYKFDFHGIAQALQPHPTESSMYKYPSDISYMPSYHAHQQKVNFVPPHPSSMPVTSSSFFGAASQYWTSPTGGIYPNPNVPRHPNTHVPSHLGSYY
Outline: (§1)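 Human transcription factors fused to GST were expressed in yeast, captured on glutathione beads, given DNA barcodes and pooled with a GST-only negative control. Pools were incubated with 200 nmole of a 16-mer random double-stranded DNA library in Tris/NaCl/DTT/glycerol buffer at room temperature for 30 min. They were then washed, crosslinked with 0.1% formaldehyde, proximity-ligated (BsaI/T4 ligase, 1 h, 37 °C), PCR-amplified and sequenced on an Illumina NextSeq500. Binding signal is each 6-mer's read frequency for a factor divided by its frequency for the GST control.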

[2] = molecular target: T2, ELK1 (Homo sapiens, UniProt P19419 1-428)
T2 sequence: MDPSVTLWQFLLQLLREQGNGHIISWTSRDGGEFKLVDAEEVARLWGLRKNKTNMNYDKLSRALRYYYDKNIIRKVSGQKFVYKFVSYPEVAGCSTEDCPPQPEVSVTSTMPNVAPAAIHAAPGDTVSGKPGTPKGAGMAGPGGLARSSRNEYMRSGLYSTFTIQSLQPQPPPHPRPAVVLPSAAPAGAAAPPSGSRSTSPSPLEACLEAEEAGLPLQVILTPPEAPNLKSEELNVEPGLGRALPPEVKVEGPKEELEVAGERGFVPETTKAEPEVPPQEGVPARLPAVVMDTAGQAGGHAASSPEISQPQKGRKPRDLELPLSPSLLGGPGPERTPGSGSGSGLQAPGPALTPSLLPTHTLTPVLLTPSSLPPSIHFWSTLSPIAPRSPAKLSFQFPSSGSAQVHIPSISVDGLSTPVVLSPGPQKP
Outline: as §1

[3] = molecular target: T3, GABPA (Homo sapiens, UniProt Q06546 1-454)
T3 sequence: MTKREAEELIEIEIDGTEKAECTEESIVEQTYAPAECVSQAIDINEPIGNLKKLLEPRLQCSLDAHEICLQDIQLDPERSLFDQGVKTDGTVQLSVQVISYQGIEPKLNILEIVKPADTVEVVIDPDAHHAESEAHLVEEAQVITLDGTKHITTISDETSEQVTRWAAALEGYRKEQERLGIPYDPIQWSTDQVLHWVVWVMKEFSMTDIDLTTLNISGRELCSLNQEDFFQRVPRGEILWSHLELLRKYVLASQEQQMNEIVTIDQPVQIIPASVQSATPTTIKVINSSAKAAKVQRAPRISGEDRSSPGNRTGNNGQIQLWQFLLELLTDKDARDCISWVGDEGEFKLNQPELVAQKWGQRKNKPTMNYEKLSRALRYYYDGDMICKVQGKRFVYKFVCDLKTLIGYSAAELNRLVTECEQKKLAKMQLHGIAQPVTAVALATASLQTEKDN
Outline: as §1

[4] = molecular target: T4, ERG (Homo sapiens, UniProt P11308 1-479)
T4 sequence: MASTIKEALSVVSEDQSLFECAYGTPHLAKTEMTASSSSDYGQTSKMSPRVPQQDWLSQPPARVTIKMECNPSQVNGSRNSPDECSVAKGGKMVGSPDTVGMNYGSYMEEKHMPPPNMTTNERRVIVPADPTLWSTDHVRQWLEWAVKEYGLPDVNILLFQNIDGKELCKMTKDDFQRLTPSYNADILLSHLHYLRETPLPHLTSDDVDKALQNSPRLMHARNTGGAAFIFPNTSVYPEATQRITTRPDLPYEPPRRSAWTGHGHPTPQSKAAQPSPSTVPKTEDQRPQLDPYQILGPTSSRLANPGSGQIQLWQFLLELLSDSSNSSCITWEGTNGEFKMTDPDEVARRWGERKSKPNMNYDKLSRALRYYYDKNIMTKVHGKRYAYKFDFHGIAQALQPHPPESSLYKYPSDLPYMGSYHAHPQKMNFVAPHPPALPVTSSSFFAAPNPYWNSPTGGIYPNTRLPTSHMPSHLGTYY
Outline: as §1

[5] = molecular target: ELF1 (Homo sapiens, UniProt P32519 1-619)
Outline: as §1

[6] = molecular target: T5, EHF (Homo sapiens, UniProt Q9NZC4 1-300)
T5 sequence: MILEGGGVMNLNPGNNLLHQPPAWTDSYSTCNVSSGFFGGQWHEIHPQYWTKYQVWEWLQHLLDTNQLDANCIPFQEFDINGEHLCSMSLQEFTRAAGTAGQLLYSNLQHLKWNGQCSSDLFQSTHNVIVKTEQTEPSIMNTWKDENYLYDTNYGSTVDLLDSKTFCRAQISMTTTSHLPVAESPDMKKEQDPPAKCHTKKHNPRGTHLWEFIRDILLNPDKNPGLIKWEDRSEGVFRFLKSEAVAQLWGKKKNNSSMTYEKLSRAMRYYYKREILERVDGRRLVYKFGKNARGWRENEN
Outline: as §1

[7] = molecular target: SPI1 (Homo sapiens, UniProt P17947 1-270)
Outline: as §1

[8] = molecular target: SPIB (Homo sapiens, UniProt Q01892 1-262)
Outline: as §1

[9] = molecular target: T6, ELK3 (Homo sapiens, UniProt P41970 1-407)
T6 sequence: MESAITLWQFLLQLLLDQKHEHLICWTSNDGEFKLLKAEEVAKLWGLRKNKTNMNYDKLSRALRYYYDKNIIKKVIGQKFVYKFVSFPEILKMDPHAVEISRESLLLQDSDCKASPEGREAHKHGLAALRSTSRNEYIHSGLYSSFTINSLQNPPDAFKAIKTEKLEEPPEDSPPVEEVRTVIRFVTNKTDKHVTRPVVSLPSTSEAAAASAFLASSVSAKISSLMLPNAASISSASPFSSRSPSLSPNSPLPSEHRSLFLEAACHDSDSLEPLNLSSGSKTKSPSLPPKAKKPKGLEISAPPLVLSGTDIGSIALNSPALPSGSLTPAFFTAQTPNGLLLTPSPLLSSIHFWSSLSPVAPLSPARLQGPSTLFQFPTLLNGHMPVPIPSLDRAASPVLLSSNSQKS
Outline: as §1

Chain of SPIB (Q01892 whole entry): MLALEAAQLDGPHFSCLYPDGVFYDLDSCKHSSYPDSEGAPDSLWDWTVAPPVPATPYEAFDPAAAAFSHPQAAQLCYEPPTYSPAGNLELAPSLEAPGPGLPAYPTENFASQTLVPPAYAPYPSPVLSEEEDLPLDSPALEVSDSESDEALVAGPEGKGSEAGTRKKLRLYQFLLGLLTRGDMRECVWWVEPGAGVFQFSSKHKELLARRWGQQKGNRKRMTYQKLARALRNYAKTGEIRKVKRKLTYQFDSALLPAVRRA
Chain of ELF1 (P32519 whole entry): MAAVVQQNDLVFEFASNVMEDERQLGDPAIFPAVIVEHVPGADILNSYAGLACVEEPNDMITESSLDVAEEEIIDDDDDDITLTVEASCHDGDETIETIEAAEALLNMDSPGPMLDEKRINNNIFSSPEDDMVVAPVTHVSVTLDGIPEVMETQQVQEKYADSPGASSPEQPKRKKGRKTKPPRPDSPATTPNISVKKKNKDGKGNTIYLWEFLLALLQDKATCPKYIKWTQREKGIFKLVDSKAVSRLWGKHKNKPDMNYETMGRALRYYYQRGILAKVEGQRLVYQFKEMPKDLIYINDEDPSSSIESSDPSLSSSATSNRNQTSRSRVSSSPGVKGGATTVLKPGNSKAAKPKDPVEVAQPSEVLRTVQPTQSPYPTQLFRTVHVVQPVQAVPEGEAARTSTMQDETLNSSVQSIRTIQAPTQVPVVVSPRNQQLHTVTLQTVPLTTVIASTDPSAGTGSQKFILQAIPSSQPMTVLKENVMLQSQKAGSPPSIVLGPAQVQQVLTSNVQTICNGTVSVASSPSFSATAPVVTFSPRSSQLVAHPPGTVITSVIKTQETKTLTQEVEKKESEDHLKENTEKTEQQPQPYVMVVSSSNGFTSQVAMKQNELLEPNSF

Sequence | binding signal [1] | binding signal [2] | binding signal [3] | binding signal [4] | binding signal [5] | binding signal [6] | binding signal [7] | binding signal [8] | binding signal [9]
GCTTAC | 1.19 fold enrichment (6-mer frequency, TF over GST control) | 1.12 fold enrichment (6-mer frequency, TF over GST control) | 1.05 fold enrichment (6-mer frequency, TF over GST control) | 1.19 fold enrichment (6-mer frequency, TF over GST control) | 1.15 fold enrichment (6-mer frequency, TF over GST control) | 1.16 fold enrichment (6-mer frequency, TF over GST control) | 1.12 fold enrichment (6-mer frequency, TF over GST control) | 1.12 fold enrichment (6-mer frequency, TF over GST control) | 1.23 fold enrichment (6-mer frequency, TF over GST control)
TTTTAA | 1.26 fold enrichment (6-mer frequency, TF over GST control) | 1.28 fold enrichment (6-mer frequency, TF over GST control) | 1.25 fold enrichment (6-mer frequency, TF over GST control) | 1.2 fold enrichment (6-mer frequency, TF over GST control) | 1.29 fold enrichment (6-mer frequency, TF over GST control) | 1.22 fold enrichment (6-mer frequency, TF over GST control) | 1.32 fold enrichment (6-mer frequency, TF over GST control) | 1.26 fold enrichment (6-mer frequency, TF over GST control) | 1.3 fold enrichment (6-mer frequency, TF over GST control)
TAAAAC | 1.17 fold enrichment (6-mer frequency, TF over GST control) | 1.18 fold enrichment (6-mer frequency, TF over GST control) | 1.14 fold enrichment (6-mer frequency, TF over GST control) | 1.18 fold enrichment (6-mer frequency, TF over GST control) | 1.24 fold enrichment (6-mer frequency, TF over GST control) | 1.11 fold enrichment (6-mer frequency, TF over GST control) | 1.2 fold enrichment (6-mer frequency, TF over GST control) | 1.17 fold enrichment (6-mer frequency, TF over GST control) | 1.19 fold enrichment (6-mer frequency, TF over GST control)
TTGTTC | 1.5 fold enrichment (6-mer frequency, TF over GST control) | 1.41 fold enrichment (6-mer frequency, TF over GST control) | 1.53 fold enrichment (6-mer frequency, TF over GST control) | 1.34 fold enrichment (6-mer frequency, TF over GST control) | 1.44 fold enrichment (6-mer frequency, TF over GST control) | 1.64 fold enrichment (6-mer frequency, TF over GST control) | 1.51 fold enrichment (6-mer frequency, TF over GST control) | 1.57 fold enrichment (6-mer frequency, TF over GST control) | 1.39 fold enrichment (6-mer frequency, TF over GST control)
CACTTT | 1.25 fold enrichment (6-mer frequency, TF over GST control) | 1.33 fold enrichment (6-mer frequency, TF over GST control) | 1.21 fold enrichment (6-mer frequency, TF over GST control) | 1.26 fold enrichment (6-mer frequency, TF over GST control) | 1.35 fold enrichment (6-mer frequency, TF over GST control) | 1.36 fold enrichment (6-mer frequency, TF over GST control) | 1.39 fold enrichment (6-mer frequency, TF over GST control) | 1.37 fold enrichment (6-mer frequency, TF over GST control) | 1.29 fold enrichment (6-mer frequency, TF over GST control)
CCGACC | 1.66 fold enrichment (6-mer frequency, TF over GST control) | 1.59 fold enrichment (6-mer frequency, TF over GST control) | 1.65 fold enrichment (6-mer frequency, TF over GST control) | 1.55 fold enrichment (6-mer frequency, TF over GST control) | 1.47 fold enrichment (6-mer frequency, TF over GST control) | 1.44 fold enrichment (6-mer frequency, TF over GST control) | 1.42 fold enrichment (6-mer frequency, TF over GST control) | 1.57 fold enrichment (6-mer frequency, TF over GST control) | 1.8 fold enrichment (6-mer frequency, TF over GST control)
TCTGCG | 1.12 fold enrichment (6-mer frequency, TF over GST control) | 1.28 fold enrichment (6-mer frequency, TF over GST control) | 1.27 fold enrichment (6-mer frequency, TF over GST control) | 1.18 fold enrichment (6-mer frequency, TF over GST control) | 1.2 fold enrichment (6-mer frequency, TF over GST control) | 1.23 fold enrichment (6-mer frequency, TF over GST control) | 1.28 fold enrichment (6-mer frequency, TF over GST control) | 1.23 fold enrichment (6-mer frequency, TF over GST control) | 1.11 fold enrichment (6-mer frequency, TF over GST control)
CCTCAG | 1.17 fold enrichment (6-mer frequency, TF over GST control) | 1.23 fold enrichment (6-mer frequency, TF over GST control) | 1.35 fold enrichment (6-mer frequency, TF over GST control) | 1.21 fold enrichment (6-mer frequency, TF over GST control) | 1.27 fold enrichment (6-mer frequency, TF over GST control) | 1.17 fold enrichment (6-mer frequency, TF over GST control) | 1.17 fold enrichment (6-mer frequency, TF over GST control) | 1.35 fold enrichment (6-mer frequency, TF over GST control) | 1.24 fold enrichment (6-mer frequency, TF over GST control)

— paper PMC7862700, “An all-to-all approach to the identification of sequence-specific readers for epigenetic DNA modifications on cytosine”
